In the supplement of paper PMC3334620:
Over roughly 33,000 sequences, “E-score (-0.5 to 0.5)” has its median near -0.0059; the highest 2% begin near 0.26. For the sample, the highest values were picked, then their nearest neighbours and some sequences at random.

What follows are sequences tested against T1, Cin5 (UniProt P40917) (assay: PBM E-score (8-mer binding enrichment) (E-score (-0.5 to 0.5)); higher = stronger / more preferred TF binding). Details: protein concentration: 100 nM; construct: GST-full length.
T1 sequence: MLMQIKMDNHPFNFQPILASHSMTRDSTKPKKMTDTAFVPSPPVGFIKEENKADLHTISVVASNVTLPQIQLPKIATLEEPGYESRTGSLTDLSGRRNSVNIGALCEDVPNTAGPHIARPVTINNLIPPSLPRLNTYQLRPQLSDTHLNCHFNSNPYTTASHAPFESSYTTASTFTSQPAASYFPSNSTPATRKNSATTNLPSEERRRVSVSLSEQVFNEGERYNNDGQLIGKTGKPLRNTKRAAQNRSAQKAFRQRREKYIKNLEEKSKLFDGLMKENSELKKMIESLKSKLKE
Description: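 Universal 'all 10-mer' protein binding microarrays (Agilent AMADID 015681) probed with GST-tagged S. cerevisiae TFs (full-length or DBD) made by in vitro transcription/translation (PURExpress), about 100-200 nM. Bound TF was detected with fluorescent anti-GST. Each ungapped 8-mer (which stands for itself and its reverse complement) is scored by the PBM enrichment score (E-score), a modified Wilcoxon-Mann-Whitney statistic from -0.5 to +0.5, computed with the Universal PBM Analysis Suite. Scale: above 0.35 generally sequence-specific binding.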

Row | Sequence | PBM E-score
1 | ACTACTAC | 0.00444
2 | ATCTGAAT | 0.0915
3 | AGATATTA | 0.168
4 | TAACTAGA | 0.306
5 | TATACTGA | 0.274
6 | ATGTATCG | 0.232
7 | CGGTTGCA | -0.146
8 | GGGCGAAA | 0.0331
9 | AGCTAGGC | -0.14
10 | GCACTTAC | 0.112
11 | ACGCCCGA | -0.032
12 | CATTACTA | 0.189
13 | CGGAAATA | 0.33
14 | TCAGATAA | 0.184
15 | CTAAGCGA | 0.0261
16 | CAACTATC | 0.0334
17 | AGTAAGCC | 0.216
18 | ACCCTCAT | -0.136
19 | ACCACCCT | -0.163
20 | ATAACATC | 0.189
21 | GTTAGTCA | 0.0867
22 | CATTATAC | 0.287
23 | GGAGGGGA | -0.0844
24 | GTGGAATA | 0.193
25 | GTCATATA | 0.168
26 | GTCAGCCA | 0.07

Row | Sequence | PBM E-score
27 | AACGCGAG | 0.0992
28 | GATTATGA | 0.291
29 | GCAATATA | 0.185
30 | AAATTCCA | 0.295
31 | GCATGATA | 0.168
32 | AGAAACCA | 0.123
33 | CAAGAATC | 0.133
34 | ATATAAAT | 0.28
35 | AGGTAATC | 0.313
36 | CTCTGAGC | -0.2
37 | AATATATT | 0.363
38 | AAAATGGA | 0.29
39 | CAAATGAA | -0.0217
40 | AAGCCAAT | 0.122
41 | TCTTACCA | -0.0191
42 | AATTGGGT | 0.319
43 | CCCAATAC | -0.00655
44 | ACTACTAA | 0.177
45 | ATATATTG | 0.088
46 | ACTGGAGC | -0.253
47 | ACAAGTAT | 0.221
48 | GTTCAAAA | -0.105
49 | ATTAGTAC | 0.173
50 | ATAACCAG | 0.0194
51 | GCTATCCC | -0.129
52 | AATATAAG | 0.276

Row | Sequence | PBM E-score
53 | AACAATAA | 0.257
54 | ACAACCAT | 0.306
55 | ATTAAAAA | 0.162
56 | CTTTAGCC | 0.0446
57 | CTTAAGAA | 0.0235
58 | CCATAATA | 0.226
59 | CCACGGAC | -0.237
60 | CATATAAG | 0.0464
61 | GCCTATTA | 0.177
62 | GAACTGGC | -0.125
63 | GATAAATA | 0.245
64 | CTATATAG | 0.103
65 | GTAAGCAA | 0.419
66 | AATCATAG | 0.291
67 | ACAATCGT | -0.0859
68 | AAGCACTC | -0.0467
69 | CATAGTAA | 0.279
70 | CGATATTC | 0.0444
71 | GAGCGGCC | -0.239
72 | GTATAAAA | 0.26
73 | AACAAGAT | 0.146
74 | GTGCAAGA | 0.0774
75 | ACCCGATA | -0.0171
76 | GAATAATA | 0.291
77 | AGCCACCT | -0.192
78 | ATTATAAG | 0.188

Row | Sequence | PBM E-score
79 | GAATGATC | -0.046
80 | AACATAAA | 0.0668
81 | GAAGTGAA | 0.202
82 | ATCTCGCA | 0.00313
83 | AGTATTAA | 0.242
84 | ATAGGTCA | 0.0611
85 | GAATATAC | 0.195
86 | ACTACGTG | -0.223
87 | AATTTCCG | 0.18
88 | ATTACTGA | 0.108
89 | ATGTAAGG | 0.103
90 | GCGTATTA | 0.0794
91 | AATATTAA | 0.304
92 | AAAATTAA | 0.105
93 | ATTTTATG | 0.208
94 | CATAAATG | -0.125
95 | GCCCACCC | 0.191
96 | CTATATTA | 0.325
97 | ATTGTGAC | 0.0953
98 | TATTCGAA | 0.0697
99 | AAGACAAG | -0.0281
100 | ATATTACA | 0.209
101 | CAGCAAAG | -0.0276
102 | TCAATCAA | 0.173
103 | AATTATAC | 0.208
104 | GCCTCCGC | -0.203
